The campaign covered roughly 220,000 compounds. About 240 (0.11%) were called active.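 The calls were made as follows: active = inhibition of 50% or more in the single-dose primary screen; inactive = inhibition below 50%.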 Shown is part of a subset that was picked to be rich in actives.
tested on: hexokinase 1 [Trypanosoma brucei]; experiment: Trypanosoma brucei hexokinase 1 inhibitors, primary screen, biochemical, G6PDH-coupled NADH absorbance, MLSCN library (AID 1430); conditions: recombinant TbHK1, G6PDH-coupled NADH A340; at 10 µM; hits give high values

inhibition, inactive:
COc1cc(NC(=O)COC(=O)c2cnc(C)cn2)c(C)cc1[N+](=O)[O-] -6.37%
O=S(=O)(NCc1ccco1)c1cnc(Cl)c(Cl)c1 8.75%
CCCCN(C(=O)c1ccc(OC(F)(F)F)cc1)c1c(N)n(CCC)c(=O)[nH]c1=O 2.61%
COc1ccc(CN(C)Cc2nc3cc(OC)c(OC)cc3c(=O)[nH]2)c(OC)c1 1.93%
CC(O)c1nc2c(c(=O)n(C)c(=O)n2C)n1C (stereo not given) -12.1%
CCOC(=O)C(=O)Nc1nc(-c2ccccc2)c(CC)s1 -8.25%
O=C(c1ccncc1)c1ccc([N+](=O)[O-])cc1 -1.97%
Cc1ccc(CNC(=O)CC2Sc3ccccc3NC2=O)cc1 (stereo not given) -3.22%
Cc1ccc(CNC(=O)COc2ccc(S(=O)(=O)NC(C)C)cc2)cc1 -6.99%
Cc1nc(-c2ccc(Cl)cc2)sc1C(=O)NN -13%
COc1ccc(/C=C/C(=O)Nc2c(C)nn(C)c2C)cc1COc1ccc(Br)cc1 -11.6%
CCOC(=O)c1cccnc1NC(=O)c1ccncc1 -3.95%
Cc1c(Cl)c([N+](=O)[O-])nn1Cc1ccc(C(=O)N/N=C\c2cc(Cl)ccc2O)o1 0.728%
CC1(C)OC(=O)C(=CNC(CO)C(=O)O)C(=O)O1 (stereo not given) 2.5%
Cc1ccc(Cl)c(OCC(=O)NN2CCN(C)CC2)c1 -3.39%
Nc1nnc(SCC(=O)NC2CCCc3ccccc32)s1 (stereo not given) -14.9%
O=C(Cn1cnc([N+](=O)[O-])n1)NCCc1ccccc1 -4.47%
OCCn1c(-c2ccccc2)csc1=Nc1ccccc1 -11.3%
CC1Cc2ccccc2N1C1=CC(=O)CC(C)(C)C1 (stereo not given) -58.2%
C/C(=N/NC(=O)c1cc(Cl)ccc1O)C12CC3CC(CC(C3)C1)C2 -5.54%
